The record followed here is PubChem BioAssay (EPA / NIEHS).

By AC50 is commonly meant the concentration at which the activity in the assay is half-maximal.

The source made the active and inactive calls. Rule for the calls: active = hit-call score of the fitted dose curve at least 0.9, where 1 is the maximum; inactive = score below 0.9.

Read-out in the test: Urokinase-type plasminogen activator receptor (uPAR), PLAUR (gene 5329)
Kind of test: BSK_4H_uPAR: BioMAP Diversity Plus: 4H Assay for Urokinase-type plasminogen activator receptor (uPAR) Biomarker Activity (AID 2283030). The following applies: primary human endothelial cells (HUVEC); actives raise or lower the signal. In outline: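 uPAR level read by ELISA on HUVEC cultures (BioMAP 4H) 24 h post-dosing, analyzed for gain or loss relative to DMSO. Parallel SRB staining assessed overt cytotoxicity.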
As for `Cc1cccc2ccccc12`, the outcome was inactive.
Still for that read-out and setting: the result for `CCO[Si](CCCNC(N)=O)(OCC)OCC` reads “inactive”.
Turning to `Clc1ccccc1C(c1ccccc1)(c1ccccc1)n1ccnc1`, the AC50 is 18.3 µM (active).
As for `c1ccc2n[nH]nc2c1`, the outcome was inactive.
On the same count and under the same terms, the entry for `Cc1ccc(C(C)C)cc1` is “inactive”.
Consider `NC(=O)c1nc(-c2cccc(-c3cc(F)ccc3OCC(F)(F)C(F)(F)F)c2)n[nH]1`, for which the AC50 is 22.6 µM (active).
In the case of `NCc1cccc(C2CCN(C(=O)c3ccc(C#Cc4ccccc4F)o3)CC2)c1`, the AC50 is 23.2 µM (active).
As for `CCCCOC(=O)CC(CC(=O)OCCCC)(OC(C)=O)C(=O)OCCCC`, the outcome was inactive.
Consider `CN(C)c1ccc(C(=C2C=CC(=[N+](C)C)C=C2)c2ccc(N(C)C)cc2)cc1`, for which the AC50 was 1.42 µM (active).
On to `CCCCCCCC[Si](OCC)(OCC)OCC`, for which the AC50 is 33.2 µM (active).
On to `Cc1occc1C(=O)Nc1ccc(C(=O)N2CCC(F)(F)/C(=C\C(=O)N3CCC(N4CCCCC4)CC3)c3ccccc32)cc1`, for which the result was inactive.
Take `Cc1c2ccccc2c(C)c2c1ccc1ccccc12`: the AC50 was 14 µM (active).
As for `O=C=NCCCCCCN=C=O`, the result was inactive.
Consider `Cc1oc2c(NC(=O)c3c(Cl)cccc3Cl)cccc2c1C(C)(C)O`, for which the result was inactive.
Take `CCCCCCCCCCCC[N+](C)(C)C`: the AC50 is 29.8 µM (active).
As to `O=CCCCC=O`, the outcome was inactive.
`CC[C@H](NC(=O)c1cc(F)ccc1NS(=O)(=O)c1cccc2cccnc12)c1ccccc1`: the outcome was inactive.
As to `CC(C)(C)c1cc(/C=C2\SC(N)=NC2=O)cc(C(C)(C)C)c1O`, the AC50 was 36.7 µM (active).
`CCCCCCCCCC(=O)O`: the result was inactive.
With `CC(C)(C)c1csc(-c2cc3cc(OCc4ccccc4CC(=O)O)ccc3o2)n1`, the AC50 is 21 µM (active).
As for `CCN(Cc1cccnc1)C(=O)c1cccc(Cl)c1[C@]1(C)C(=O)N(Cc2ccc(OC)cc2OC)c2ccc(Cl)cc21`, the AC50 was 5.48 µM (active).
The same measure, in the same setting: the figure for `CCN(CC)C(=O)c1cc(S(=O)(=O)Cc2ccccc2)c(N2CCC(c3ccccc3)CC2)cc1N(CC)CCN(C)C` is 19.8 µM (active).
With `O=C1O[C@H]([C@@H](O)CO)C(O)=C1O`, the result was inactive.
The same measure, in the same setting: the entry for `CN1C(=O)CC[C@H]1c1cccnc1` is “inactive”; for `Cc1cn([C@H]2C[C@H](N=[N+]=[N-])[C@@H](CO)O2)c(=O)[nH]c1=O` it is “inactive”; for `O=c1ccc2ccccc2o1` it is “inactive”.
For the molecule `COc1cc(C(=O)NC2CCN(C)CC2)ccc1Nc1ncc2c(n1)N(C1CCCC1)CC(F)(F)C(=O)N2C`, the AC50 is 7.45 µM (active).
As for `CC(O)CC(C)(C)O` (stereo not drawn), the result was inactive.
Turning to `CC(=O)N1CCN(c2ccc(OC[C@H]3CO[C@](Cn4ccnc4)(c4ccc(Cl)cc4Cl)O3)cc2)CC1`, the AC50 was 32.9 µM (active).
The same measure, in the same setting: the result for `O=c1[nH]sc2ccccc12` reads 20 µM (active); that for `CC/C(=C(/CC)c1ccc(O)cc1)c1ccc(O)cc1`, 17.8 µM (active).
Same read-out and setting: the figure for `CCCCCc1ccc(N)cc1` is 7.58 µM (active); for `CN(C)C(=O)C1(N2CCCCC2)CCN(CC[C@@]2(c3ccc(Cl)c(Cl)c3)CN(C(=O)c3ccccc3)CCO2)CC1` it is 12.3 µM (active).
Consider `O=C(O)c1ccccc1C(=O)OCc1ccccc1`, for which the result was inactive.
Take `CCCC(=O)OCCC(C)C`: the outcome was inactive.
Turning to `CN(C[C@@H](CC[N+]12CCC(C3CCCCC3)(CC1)CC2)c1ccc(Cl)c(Cl)c1)C(=O)c1cc(C(F)(F)F)cc(C(F)(F)F)c1`, the concentration at half-maximal activity (AC50) was 29.1 µM (active).
On to `CCN(Cc1cccc(S(=O)(=O)O)c1)c1ccc(C(=C2C=CC(=[N+](CC)Cc3cccc(S(=O)(=O)O)c3)C=C2)c2ccccc2S(=O)(=O)[O-])cc1`, for which the outcome was inactive.
`O=C(O)Cc1cc(I)c(Oc2ccc(O)c(I)c2)c(I)c1`: the AC50 is 23.3 µM (active).
